# In PubChem BioAssay (NCATS):
# Several values for one entry are separate records, joined by “and”; a condition that tells them apart may be missing. Equal values may be shown once. Records with an inconclusive call do not appear. Activity calls are given as the source filed them. Unless noted, the call rests on the fitted dose curve; in most records, active means well fitted curve in the direction sought with a large enough effect; inconclusive means small, poorly fitted or top-dose-only effect, or another doubt; inactive means no such curve, though single readings can be large; an effect the other way counts as inactive or inconclusive.
# Assays:
# [1] = Primary qHTS for inhibitors of nuclear receptor binding SET domain protein 2 (NSD2) in an isogenic RCH-ACV NSD2 p.E1099K mutant (9B) (AID 1645876); further: nearly all actives have a fitted effect of over 70% in size; further: potency means the concentration at half of the fitted maximal effect
# [2] = molecular target: Glutathione peroxidase 1 (Homo sapiens) (UniProt P07203); experiment: Primary qHTS Assay for Inhibitors of Recombinant Selenoprotein Glutathione Peroxidase 1 (GPX1) (AID 1845191); further: nearly all actives have a fitted effect of over 65% in size
# Outline: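 Recombinant GPX1 (10 nM final) was preincubated with compound for 30 min at room temperature, then reacted with 1 mM GSH, 0.5 mM CHP, 0.5 mM NADPH and 100 nM glutathione reductase; NADPH fluorescence (340/450 nm) was read at 0 and 15 min.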
# [3] = qHTS drug screen for cell cycle checkpoint inhibitors in PARPi-resistant BRCA-mutant ovarian cancer cell lines. (AID 1963452; calls by dose curve; further: potency means the concentration at half of the fitted maximal effect); conditions: PEO1/OlaR viability, CellTiter-Glo luminescence, 96 h; for Z-AUC: stronger effect = lower value
# Outline: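 PEO1, PEO4 and PEO1/OlaR ovarian cancer cells, 600 per well, exposed 96 h at 37C to a dilution series. Viability read by CellTiter-Glo luminescence, normalized to DMSO and empty wells; activity summarized as Z-AUC.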
# [4] = qHTS Assay for Lipid Storage Modulators (AID 1519; calls by dose curve; on activity change, negative = inhibition: on the % scale 0 is the no-effect control and ±100 the full control effect); conditions: Drosophila S3 cells, BODIPY lipid droplet/cell ratio, laser cytometry, cells loaded with oleic acid; for activity change, negative = inhibition: at 57.5 µM (top of the series)
# Outline: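 Cells seeded at 5,000 per well were treated with compounds over a concentration series and loaded with oleic acid (400 uM, as added). Lipid droplet fluorescence (488 nm excitation, 500-530 nm channel) was read by laser-scanning cytometry and normalized to 20 uM Triacsin C.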
# [5] = molecular target: DNA repair nuclease/redox regulator APEX1 (Homo sapiens) (UniProt P27695); experiment: qHTS Validation Assay for Inhibitors of the Human Apurinic/apyrimidinic Endonuclease 1 (APE1) (AID 1705;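 further: TAMRA fluorescence gain over two minutes as APE1 cuts a quenched THF abasic duplex; on the % scale 0 is the no-effect control and ±100 the full control effect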)
# Outline: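 Activity read as rising fluorescence (598 nm emission, 525 nm excitation) from incision of a TAMRA/BHQ-2 duplex carrying a THF abasic site (50 nM). Compound and enzyme sat 15 min at RT before substrate start; signal change between first and third 60-s reads.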
# [6] = Counterscreen for APE1 Inhibitors: Fluorescent Dye Displacement Validation Assay (AID 1707);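 further: plate controls were ThO with dsDNA and no compound for no effect and ThO without dsDNA for full effect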
# Outline: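 Assay buffer: Tris-HCl pH7.5 with 50mM NaCl, 2 mM MgCl2, 0.01% Tween-20. Dye 250 nM, duplex 50 nM final. Readout: decrease in ThO endpoint fluorescence, 480 nm excitation, 540 nm emission.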
# [7] = qHTS for differential inhibitors of proliferation of Plasmodium falciparum line D10 (AID 1877);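 further: parasites grown with compound for 72 h before DNA staining; plate controls were vehicle wells for no effect and reference inhibitor wells for full effect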
# [8] = qHTS for differential inhibitors of proliferation of Plasmodium falciparum line Dd2 (AID 1882); conditions: Potency: Plasmodium falciparum Dd2 proliferation inhibition;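 further: plate controls were DMSO vehicle for no effect and 0.29 µM artemisinin for full effect; nearly all actives have a fitted effect of over 65% in size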
# Outline: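 Dd2-infected erythrocytes (0.3% parasitemia, 2.5% hematocrit final) incubated with compound 72 h at 37 C, 5% CO2; lysed with saponin/Triton buffer containing SYBR Green I, incubated overnight in the dark, then read by fluorescence (485/535 nm). Normalized to 0.29 uM artemisinin and DMSO.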
# [9] = molecular target: Ferritin light chain (Equus caballus) (UniProt P02791); experiment: qHTS Validation Assay for Identification of Novel General Anesthetics (AID 2323); further: on the % scale 0 is the no-effect control and ±100 the full control effect
# Outline: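 Competitive displacement of the profluorescent anesthetic 1-AMA (50% saturated, PBS) from 10 uM apoferritin, 10 min, room temperature. Activity is normalized 380/535 nm fluorescence; concentration-response fitted with a four-parameter Hill equation.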
# [10] = molecular target: ATP-dependent DNA helicase Q1 (Homo sapiens) (UniProt P46063); experiment: qHTS Validation Assay for Inhibitors of RecQ-Like Dna Helicase 1 (RECQ1) (AID 2353);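 further: plate controls were DMSO vehicle for no effect and enzyme-free control for full effect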
# Outline: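 50 nM RECQ1T1 preincubated 15 min with compound in Tris pH 8.0 buffer with MgCl2, DTT, Tween-20 and 2.5 ug/ml poly(dI-dC); started with 200 nM TAMRA/BHQ-2 forked duplex and 2 mM ATP. Unwinding read as fluorescence (525/598 nm), two reads 2 h apart.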
# [11] = Validation screen for small molecules that induce DNA re-replication in MCF 10A normal breast cells (AID 463097); further: 0% is about no effect; nearly all actives have a fitted effect of over 60% in size
# Outline: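 Read-out is Hoechst total nuclear intensity by fluorescence scanning imager, flagging increased high-DNA-content nuclei. Compounds were incubated with MCF 10A cells for 48 hr (37 C, 5% CO2) before 40 min staining.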
# [12] = Quantitative high throughput screen for delayed death inhibitors of the malarial parasite plastid, 96 hour incubation (AID 488745); further: on the % scale 0 is the no-effect control and ±100 the full control effect; nearly all actives have a fitted effect of over 70% in size
# Outline: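 Luciferase-expressing P. falciparum in erythrocytes (2% hematocrit, 0.1% parasitemia) incubated with compound for 96 h at 37 C, 5% CO2, in RPMI 1640 with 0.5% Albumax. Growth inhibition read as decreased luminescence.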
# [13] = Quantitative high throughput screen for delayed death inhibitors of the malarial parasite plastid, 48 hour incubation (AID 488752); further: on the % scale 0 is the no-effect control and ±100 the full control effect; nearly all actives have a fitted effect of over 65% in size
# Outline: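 Erythrocytes infected with firefly luciferase-expressing P. falciparum (2% hematocrit, 0.1% parasitemia) cultured with compound for 48 h at 37 C, 5% CO2, in RPMI 1640/0.5% Albumax. Growth inhibition read as loss of luminescence.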
# [14] = molecular target: M-phase phosphoprotein 8 (Homo sapiens) (UniProt Q99549); experiment: qHTS Validation Assay for Inhibitors for MPP8 Chromodomain Interactions with Methylated Histone Tails (AID 488949);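 further: AlphaScreen signal from MPP8 chromodomain bound to biotinylated H3K9me3 peptide; top concentration of the series differs between compounds; on the % scale 0 is the no-effect control and ±100 the full control effect; nearly all actives have a fitted effect of over 55% in size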
# Outline: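 AlphaScreen proximity signal from streptavidin donor and Ni-chelate acceptor beads (10 ug/mL each) reported binding of MPP8 to trimethyl-K9 H3(1-18) peptide, both at 50 nM. The complex formed 30 min before a 30 min compound exposure at room temperature, in PBS pH 7.4.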
# [15] = molecular target: Transient receptor potential cation channel subfamily V member 1 (Homo sapiens) (UniProt Q8NER1); experiment: HTS Assay for Compounds that Act as Enhancers of the Vanilloid Receptor 1 (AID 488979); further: 0% is about no effect
# Outline: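 TRPV1-expressing cells loaded with Fluo-8 calcium dye; compounds added and calcium influx read kinetically for 3 min (agonist phase), then capsaicin at EC20 added and read 2 min more for enhancement. Fluorescence ex 480/em 520 nm.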
# [16] = molecular target: Thyrotropin receptor (Homo sapiens) (UniProt P16473); experiment: qHTS Assay for Antagonists of the Thyroid Stimulating Hormone Receptor (AID 488980); further: 0% is about no effect
# Outline: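 Inhibition of cAMP raised by EC80 TSH (4 nM final) was read by HTRF, with lysate cAMP competing against cAMP-d2 for cryptate antibody after 30 min at room temperature. The cells were transfected HEK293 held in phosphodiesterase inhibitor RO 20-1724 at 70 uM.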
# [17] = molecular target: Thyrotropin-releasing hormone receptor (Homo sapiens) (UniProt P34981); experiment: qHTS for Small Molecule Agonists and Allosteric Enhancers of Human TRH Receptor: Validation Screen for Agonists (AID 493127;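 active means calcium activation more than 3 SD above the typical response in the agonist read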; further: 0% is about no effect); conditions: TRH receptor agonist cell assay; at 2 µM; stronger effect = higher value
# Outline: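 TRHR cells loaded with fluo-8 calcium dye; FDSS kinetic fluorescence (Ex 480/Em 530) read at 1 s/cycle after 23 nL compound addition. Agonist-mode calcium response recorded before the 10 nM TRH (EC20) addition.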
# [18] = molecular target: Galactokinase (Homo sapiens) (UniProt P51570); experiment: qHTS Validation Assay for Inhibitors of Human Galactokinase (GALK) (AID 493189); further: 0% is about no effect
# Outline: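 Inhibition was measured as remaining ATP, detected by luciferase luminescence after a 1 h room-temperature reaction. Final conditions: 5 nM GALK, 100 uM galactose, 35 uM ATP, pH 8.0 HEPES buffer.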
# [19] = Validation screen for small molecules that induce DNA re-replication in SW480 colon adenocarcinoma cells (AID 504364); further: 0% is about no effect
# Outline: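 SW480 cells (250/well) exposed 48 h at 37 C, 5% CO2, then Hoechst-stained 40 min. Nuclear DNA content imaged by fluorescence scanning (405 nm excitation, 500-530 nm emission); re-replication scored as increased nuclei with elevated intensity.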
# [20] = molecular target: Voltage-gated inwardly rectifying potassium channel KCNH2 (Homo sapiens) (UniProt Q12809); experiment: qHTS Assay for Small Molecule Inhibitors of the Human hERG Channel Activity (AID 588834);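 further: top concentration of the series differs between compounds; on the % scale 0 is the no-effect control and ±100 the full control effect; lower thallium flux fluorescence means stronger hERG block; nearly all actives have a fitted effect of over 50% in size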
# Outline: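 Kinetic FDSS fluorescence; U2OS + hERG BacMam (~100 virus particles/cell); FluxOR Tl+ flux; ~10 min cpd; AC50 (Hill).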
# [21] = measured here: PEO1 parental Z-AUC
# [22] = measured here: cell count channel max response
# [23] = measured here: lipid channel max response
# Sequence of Glutathione peroxidase 1 (Homo sapiens) (P07203 whole entry, looked up): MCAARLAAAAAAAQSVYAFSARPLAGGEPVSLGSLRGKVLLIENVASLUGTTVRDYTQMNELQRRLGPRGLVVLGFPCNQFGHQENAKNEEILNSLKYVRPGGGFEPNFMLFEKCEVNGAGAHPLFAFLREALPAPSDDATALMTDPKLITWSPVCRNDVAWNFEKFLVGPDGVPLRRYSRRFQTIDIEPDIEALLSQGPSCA
# Sequence of M-phase phosphoprotein 8 (Homo sapiens) (Q99549 whole entry, looked up): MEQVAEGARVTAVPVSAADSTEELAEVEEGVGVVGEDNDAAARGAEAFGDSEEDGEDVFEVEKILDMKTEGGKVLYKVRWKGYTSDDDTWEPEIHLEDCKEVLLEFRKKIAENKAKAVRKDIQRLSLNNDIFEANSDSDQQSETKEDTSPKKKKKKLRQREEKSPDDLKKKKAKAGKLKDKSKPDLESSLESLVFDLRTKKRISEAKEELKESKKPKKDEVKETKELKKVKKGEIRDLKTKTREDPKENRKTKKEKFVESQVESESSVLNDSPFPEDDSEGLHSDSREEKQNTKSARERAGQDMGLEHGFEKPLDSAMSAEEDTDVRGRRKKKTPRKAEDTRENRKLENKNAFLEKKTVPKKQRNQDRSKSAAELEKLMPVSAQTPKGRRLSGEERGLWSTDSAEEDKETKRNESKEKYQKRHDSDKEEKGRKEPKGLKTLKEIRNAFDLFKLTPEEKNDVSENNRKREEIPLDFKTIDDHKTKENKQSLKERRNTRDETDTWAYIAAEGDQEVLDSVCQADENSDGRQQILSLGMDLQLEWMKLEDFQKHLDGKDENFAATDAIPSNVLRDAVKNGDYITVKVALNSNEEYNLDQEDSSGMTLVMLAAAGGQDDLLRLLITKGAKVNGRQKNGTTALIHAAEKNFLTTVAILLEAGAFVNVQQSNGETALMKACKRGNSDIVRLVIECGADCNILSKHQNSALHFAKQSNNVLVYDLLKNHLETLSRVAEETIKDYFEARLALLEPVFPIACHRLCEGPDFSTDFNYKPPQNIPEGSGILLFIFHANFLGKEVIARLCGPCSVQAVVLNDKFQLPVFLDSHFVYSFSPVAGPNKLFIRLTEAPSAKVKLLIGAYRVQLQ
# Sequence of ATP-dependent DNA helicase Q1 (Homo sapiens) (P46063 whole entry, looked up): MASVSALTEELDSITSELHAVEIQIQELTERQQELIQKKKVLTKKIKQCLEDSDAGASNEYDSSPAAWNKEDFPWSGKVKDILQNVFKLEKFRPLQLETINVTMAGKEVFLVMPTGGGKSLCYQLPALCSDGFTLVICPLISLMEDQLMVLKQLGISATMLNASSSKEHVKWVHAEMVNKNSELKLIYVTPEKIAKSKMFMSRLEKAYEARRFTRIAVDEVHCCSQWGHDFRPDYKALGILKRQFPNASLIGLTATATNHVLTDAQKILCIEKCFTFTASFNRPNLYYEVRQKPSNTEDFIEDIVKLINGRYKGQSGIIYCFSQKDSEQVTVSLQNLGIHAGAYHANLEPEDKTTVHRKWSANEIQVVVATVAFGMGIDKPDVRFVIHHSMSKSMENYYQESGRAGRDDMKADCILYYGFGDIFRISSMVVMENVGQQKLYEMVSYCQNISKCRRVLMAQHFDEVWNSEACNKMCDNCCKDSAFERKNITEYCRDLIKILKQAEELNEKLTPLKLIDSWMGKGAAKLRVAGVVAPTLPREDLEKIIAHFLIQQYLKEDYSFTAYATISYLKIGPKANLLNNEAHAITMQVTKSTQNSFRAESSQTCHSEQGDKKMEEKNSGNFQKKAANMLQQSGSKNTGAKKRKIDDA
# Sequence of Voltage-gated inwardly rectifying potassium channel KCNH2 (Homo sapiens) (Q12809 whole entry, looked up): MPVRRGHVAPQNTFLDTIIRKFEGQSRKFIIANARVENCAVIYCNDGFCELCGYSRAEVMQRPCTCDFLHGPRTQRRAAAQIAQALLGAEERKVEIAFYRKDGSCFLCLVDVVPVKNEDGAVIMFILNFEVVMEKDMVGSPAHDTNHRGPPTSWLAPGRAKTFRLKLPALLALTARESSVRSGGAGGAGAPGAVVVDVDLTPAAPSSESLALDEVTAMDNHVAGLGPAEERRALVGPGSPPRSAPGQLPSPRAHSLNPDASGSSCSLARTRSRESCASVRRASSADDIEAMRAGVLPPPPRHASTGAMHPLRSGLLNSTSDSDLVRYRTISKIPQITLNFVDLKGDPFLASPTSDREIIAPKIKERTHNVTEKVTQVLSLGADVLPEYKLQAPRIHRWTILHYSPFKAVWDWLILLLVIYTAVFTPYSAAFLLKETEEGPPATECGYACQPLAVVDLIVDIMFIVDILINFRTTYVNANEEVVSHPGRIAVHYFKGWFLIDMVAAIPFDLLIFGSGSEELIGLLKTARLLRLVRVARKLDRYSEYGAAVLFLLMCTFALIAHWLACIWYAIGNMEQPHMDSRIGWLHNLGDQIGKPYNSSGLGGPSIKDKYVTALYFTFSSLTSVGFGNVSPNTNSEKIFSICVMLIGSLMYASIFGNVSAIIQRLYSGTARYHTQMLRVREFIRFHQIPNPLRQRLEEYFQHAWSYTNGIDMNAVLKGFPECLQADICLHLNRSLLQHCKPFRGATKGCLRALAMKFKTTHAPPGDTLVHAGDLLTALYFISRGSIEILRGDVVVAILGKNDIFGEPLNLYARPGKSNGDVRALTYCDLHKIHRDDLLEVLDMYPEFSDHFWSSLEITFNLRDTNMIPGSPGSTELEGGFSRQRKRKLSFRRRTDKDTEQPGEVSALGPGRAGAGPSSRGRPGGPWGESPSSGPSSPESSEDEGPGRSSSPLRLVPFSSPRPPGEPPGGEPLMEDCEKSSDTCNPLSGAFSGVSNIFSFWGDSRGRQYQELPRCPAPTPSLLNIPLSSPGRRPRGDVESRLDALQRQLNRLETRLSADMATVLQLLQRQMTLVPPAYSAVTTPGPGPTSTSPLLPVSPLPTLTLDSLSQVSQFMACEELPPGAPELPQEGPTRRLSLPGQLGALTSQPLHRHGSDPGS
# Sequence of Thyrotropin receptor (Homo sapiens) (P16473 whole entry, looked up): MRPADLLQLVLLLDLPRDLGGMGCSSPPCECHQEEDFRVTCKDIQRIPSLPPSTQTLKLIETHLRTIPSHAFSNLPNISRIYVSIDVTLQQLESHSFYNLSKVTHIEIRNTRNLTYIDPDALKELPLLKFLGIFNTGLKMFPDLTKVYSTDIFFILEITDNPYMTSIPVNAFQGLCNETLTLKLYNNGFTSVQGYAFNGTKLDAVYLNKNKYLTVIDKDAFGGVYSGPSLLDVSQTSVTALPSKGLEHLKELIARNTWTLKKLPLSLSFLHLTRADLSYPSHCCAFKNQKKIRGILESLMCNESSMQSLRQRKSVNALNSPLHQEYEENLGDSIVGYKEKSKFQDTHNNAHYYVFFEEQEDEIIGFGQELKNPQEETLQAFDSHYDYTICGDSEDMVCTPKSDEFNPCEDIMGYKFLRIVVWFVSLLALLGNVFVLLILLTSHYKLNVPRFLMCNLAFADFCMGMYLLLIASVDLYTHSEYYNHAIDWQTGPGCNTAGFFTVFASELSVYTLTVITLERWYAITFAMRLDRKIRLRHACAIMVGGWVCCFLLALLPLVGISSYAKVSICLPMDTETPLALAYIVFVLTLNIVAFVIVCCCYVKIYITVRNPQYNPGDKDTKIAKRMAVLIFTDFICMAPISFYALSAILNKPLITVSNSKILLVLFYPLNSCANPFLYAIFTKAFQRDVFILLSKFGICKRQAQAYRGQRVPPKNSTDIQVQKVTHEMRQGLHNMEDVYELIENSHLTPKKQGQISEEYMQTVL
# Sequence of Transient receptor potential cation channel subfamily V member 1 (Homo sapiens) (Q8NER1 whole entry, looked up): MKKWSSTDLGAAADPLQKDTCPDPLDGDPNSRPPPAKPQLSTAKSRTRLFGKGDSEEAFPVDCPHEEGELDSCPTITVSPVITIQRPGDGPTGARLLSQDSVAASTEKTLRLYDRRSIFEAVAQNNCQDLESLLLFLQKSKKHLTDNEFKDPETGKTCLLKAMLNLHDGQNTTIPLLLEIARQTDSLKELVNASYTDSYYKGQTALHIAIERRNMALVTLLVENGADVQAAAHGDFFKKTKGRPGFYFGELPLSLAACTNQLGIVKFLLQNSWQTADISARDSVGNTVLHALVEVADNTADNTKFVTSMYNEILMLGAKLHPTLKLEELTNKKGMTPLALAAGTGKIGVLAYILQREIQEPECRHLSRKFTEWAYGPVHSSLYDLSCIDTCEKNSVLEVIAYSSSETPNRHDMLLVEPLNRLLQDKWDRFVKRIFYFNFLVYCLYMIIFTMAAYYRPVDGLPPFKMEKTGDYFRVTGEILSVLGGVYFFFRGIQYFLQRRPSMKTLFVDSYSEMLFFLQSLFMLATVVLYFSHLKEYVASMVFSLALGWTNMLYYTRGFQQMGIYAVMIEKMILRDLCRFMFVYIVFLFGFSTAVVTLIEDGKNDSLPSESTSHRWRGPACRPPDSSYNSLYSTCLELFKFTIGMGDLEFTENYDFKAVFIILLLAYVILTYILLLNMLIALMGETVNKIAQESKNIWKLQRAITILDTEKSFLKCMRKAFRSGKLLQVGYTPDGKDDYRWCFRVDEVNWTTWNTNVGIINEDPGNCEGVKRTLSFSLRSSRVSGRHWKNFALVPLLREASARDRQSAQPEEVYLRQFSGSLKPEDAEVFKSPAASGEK
# Sequence of Galactokinase (Homo sapiens) (P51570 whole entry, looked up): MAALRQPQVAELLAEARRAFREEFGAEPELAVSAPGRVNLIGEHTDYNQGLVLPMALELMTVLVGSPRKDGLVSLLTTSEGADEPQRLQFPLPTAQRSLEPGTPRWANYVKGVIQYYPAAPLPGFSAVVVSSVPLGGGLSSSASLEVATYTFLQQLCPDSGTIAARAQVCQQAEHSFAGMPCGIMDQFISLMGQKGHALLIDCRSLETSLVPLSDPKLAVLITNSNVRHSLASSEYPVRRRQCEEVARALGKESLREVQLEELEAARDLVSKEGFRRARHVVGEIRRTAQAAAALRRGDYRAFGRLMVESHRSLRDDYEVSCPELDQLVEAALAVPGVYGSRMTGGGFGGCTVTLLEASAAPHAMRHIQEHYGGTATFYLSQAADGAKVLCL
# Sequence of Ferritin light chain (Equus caballus) (P02791 2-175 limits assumed): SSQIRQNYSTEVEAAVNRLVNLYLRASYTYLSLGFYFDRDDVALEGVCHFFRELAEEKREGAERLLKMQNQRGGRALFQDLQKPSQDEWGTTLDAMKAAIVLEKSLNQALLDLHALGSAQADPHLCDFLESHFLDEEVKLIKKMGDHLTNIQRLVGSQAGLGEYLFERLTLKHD
smiles,measurement,setting,value
CC(=O)N1CCN(c2ccc(NC(=O)Cc3cnc(-c4ccnc(F)c4)c(C)c3)nc2)CC1,Potency,[1],inactive
same,Potency,[2],inactive
same,Z-AUC,[3],1.31 (inactive)
same,Z-AUC,[3]; [21],1.23
same,Z-AUC,[3]; measured here: PEO4 Z-AUC,0.947
O=C([O-])C[O-].[Pt+2],Potency,[1],inactive
same,Z-AUC,[3],1.62 (inactive)
same,Z-AUC,[3]; [21],1.67
same,Z-AUC,[3]; measured here: PEO4 Z-AUC,1.5
[2H]c1nc(C)nc([2H])c1-c1cc(NC[C@@H](C)c2cccc3c(C(=O)NC)ccnc23)ncn1,Potency,[1],inactive
same,Potency,[2],inactive
same,Z-AUC,[3],1.38 (inactive)
same,Z-AUC,[3]; [21],1.26
same,Z-AUC,[3]; measured here: PEO4 Z-AUC,1.18
O=c1cnc2cnc(N3CCNCC3)nc2n1Cc1ccc(F)cc1,"activity change, negative = inhibition",[4],7.02% (inactive)
same,max response,[4]; [22],22.7%
same,max response,[4]; [23],28.6%
O=c1c(-c2ccc(O)cc2)coc2c([C@@H]3O[C@H](CO)[C@@H](O)[C@H](O)[C@H]3O)c(O)ccc12,Potency,[1],inactive
same,Z-AUC,[3],1.23 (inactive)
same,Z-AUC,[3]; [21],1.96
same,Z-AUC,[3]; measured here: PEO4 Z-AUC,1.37
Cc1cccc(CNc2ncnc3ccc(-c4ccccc4CN(C)C)cc23)c1,"activity change, negative = inhibition",[4],3.56% (inactive)
same,max response,[4]; [22],-10.3%
same,max response,[4]; [23],-6.74%
C[C@]12CCC(=O)C=C1CC[C@@H]1C2[C@@H](O)C[C@@]2(C)[C@H]1CC[C@]2(O)C(=O)CO (stereo partly specified),"activity change, negative = inhibition",[4],0.0073% (inactive) and -1.01% (inactive)
same,max response,[4]; [22],2.28% and 8.51%
same,max response,[4]; [23],2.14% and 9.17%
same,Potency,[5],inactive
same,Potency,[6],inactive
same,Potency,[7],inactive
same,Potency,[8],inactive
same,outcome,[9],inactive
same,Potency,[10],inactive
same,outcome,[11],inactive
same,Potency,[12],inactive
same,Potency,[13],inactive
same,Potency,[14],inactive
same,outcome,[15],inactive
same,outcome,[16],inactive
same,activation,[17],1% (inactive)
same,outcome,[18],inactive
same,outcome,[19],inactive
same,Potency,[20],inactive
N[C@@H]1CN(c2c(F)cc3c(=O)c(C(=O)O)cn([C@@H]4C[C@@H]4F)c3c2Cl)CC12CC2,Potency,[2],inactive
same,Z-AUC,[3],0.751 (inactive)
same,Z-AUC,[3]; [21],0.374
same,Z-AUC,[3]; measured here: PEO4 Z-AUC,0.877
COc1ccc2c(c1)C(c1ccc(F)cc1)=C(CN1CCCC1)CO2,Potency,[1],inactive
same,Potency,[2],inactive
same,Z-AUC,[3],-0.385 (inactive)
same,Z-AUC,[3]; [21],0.0924
same,Z-AUC,[3]; measured here: PEO4 Z-AUC,0.0293
Nc1nc(N)c2nc(-c3cccc(Cl)c3)c(N)nc2n1,Potency,[1],1050 nM (active)
same,Z-AUC,[3],-0.747 (inactive)
same,Z-AUC,[3]; [21],-0.162
same,Z-AUC,[3]; measured here: PEO4 Z-AUC,-0.371
O=C(Nc1ccc(OC(F)(F)Cl)cc1)c1cnc(N2CC[C@@H](O)C2)c(-c2ccn[nH]2)c1,Potency,[1],16600 nM (active)
same,Potency,[2],inactive
same,Z-AUC,[3],-1.46 (inactive)
same,Z-AUC,[3]; [21],-0.874
same,Z-AUC,[3]; measured here: PEO4 Z-AUC,-0.386
COc1ccc(S(=O)(=O)N[C@@H](CNc2nc(C)nc(N3CCC(c4ccc5c(n4)NCCC5)CC3)c2C)C(=O)O)cc1,Potency,[1],inactive
same,Potency,[2],inactive
same,Potency,[3],61.6 nM (active)
same,Z-AUC,[3]; [21],-1.54
same,Z-AUC,[3]; measured here: PEO4 Z-AUC,-1.12
CN(C)C/C=C/C(=O)Nc1cc2c(Nc3ccc(F)c(Cl)c3)ncnc2cc1O[C@H]1CCOC1,Potency,[1],2350 nM (active)
same,Potency,[2],inactive
same,Z-AUC,[3],-1.12 (inactive)
same,Z-AUC,[3]; [21],-0.735
same,Z-AUC,[3]; measured here: PEO4 Z-AUC,-1.62
CCOC(=N)c1nc2ccc3ncnc(Nc4cc(F)c(F)cc4Cl)c3c2s1,Potency,[1],inactive
same,Potency,[2],inactive
same,Z-AUC,[3],-1.14 (inactive)
same,Z-AUC,[3]; [21],-1.11
same,Z-AUC,[3]; measured here: PEO4 Z-AUC,-1.07
N#Cc1ccc(N(Cc2ccc(Br)cc2)n2cnnc2)cc1,Potency,[1],inactive
same,Potency,[2],inactive
same,Z-AUC,[3],-0.397 (inactive)
same,Z-AUC,[3]; [21],-0.74
same,Z-AUC,[3]; measured here: PEO4 Z-AUC,-0.908
